High-throughput results (PubChem BioAssay)
Rab9 prom act: qHTS Assay for Rab9 Promoter Activators; Huh7 Rab9 promoter-luciferase reporter, luminescence, 24 h; Potency, µM (series often up to 9.22 µM), for the others: top-dose activation, negative = inhibition, most hits filed as activators; 320,000 compounds, 2.8% hits; AID 485297, 2010; further: % of control where 0% means no effect; nearly all actives have a fitted effect of over 60% in size
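Measured in stably transfected Huh7 cells bearing a Rab9 promoter–luciferase construct: 24 h compound treatment at 37 °C, followed by luminescence detection.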
FLuc modulator: qHTS profiling assay for firefly luciferase inhibitor/activator using purifed enzyme and Km concentrations of substrates (counterscreen for miR-21 project); Luciferin 4-monooxygenase (Photinus pyralis), P08659; purified FLuc, Km substrates, luminescence inhibition; Potency, µM (top dose mostly 57.5 µM), for inactives: top-dose activity change, negative = inhibition, usual class: inhibitors; 360,000 compounds, 6.9% hits;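 further: plate controls were vehicle for no effect and reference inhibitor for full effect; nearly all actives have a fitted effect of over 55% in size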
Target sequence (P08659 whole entry, looked up): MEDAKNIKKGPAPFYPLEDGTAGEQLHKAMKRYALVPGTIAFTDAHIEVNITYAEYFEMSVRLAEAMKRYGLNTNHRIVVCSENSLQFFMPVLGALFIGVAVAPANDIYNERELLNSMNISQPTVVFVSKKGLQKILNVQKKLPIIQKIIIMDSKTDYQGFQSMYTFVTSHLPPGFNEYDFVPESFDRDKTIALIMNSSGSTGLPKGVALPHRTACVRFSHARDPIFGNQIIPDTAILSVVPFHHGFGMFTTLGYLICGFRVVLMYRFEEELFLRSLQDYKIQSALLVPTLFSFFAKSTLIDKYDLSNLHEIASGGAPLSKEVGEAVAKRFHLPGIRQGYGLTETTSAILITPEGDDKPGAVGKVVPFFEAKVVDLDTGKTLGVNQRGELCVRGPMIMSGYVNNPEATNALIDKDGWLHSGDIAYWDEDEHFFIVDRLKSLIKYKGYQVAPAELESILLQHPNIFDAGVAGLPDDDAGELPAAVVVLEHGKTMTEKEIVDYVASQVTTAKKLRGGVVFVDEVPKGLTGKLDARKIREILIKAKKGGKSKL
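Purified P. pyralis luciferase (10nM final) with 10uM D-luciferin and 10uM ATP (Km levels) in 50mM Tris acetate pH 7.5, 10mM Mg acetate, 0.01% Tween-20, 0.05% BSA; qHTS 6-point titration, ~60 µM downward; luminescence read.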
KinaseGlo FLuc: Counterscreen for Luciferase (Kinase-Glo TM) Inhibition; Luciferin 4-monooxygenase (Photuris pensylvanica), Q27757; Kinase-Glo luciferase, ATP luminescence, 8 min; Potency, µM (titrated, usually from 38.3 µM), for inactives: at the highest dose activity change, negative = inhibition, actives largely listed as inhibitors; 200,000 compounds, 0.28% hits; AID 1379, 2008; further: on the % scale 0 is the no-effect control and ±100 the full control effect; nearly all actives have a fitted effect of over 60% in size
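Recombinant Kinase-Glo luciferase, 10 uM ATP (linear range), luciferin; imidazole pH 7.2 / KCl / MgCl2 / Tween / BSA buffer; 8 min RT; luminescence.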
NPC1 promoter act: qHTS Assay for NPC1 Promoter Activators; 320,000 compounds, 2.4% hits; Potency, µM (titrated, usually from 9.22 µM), for inactives: top-dose activation, hits mostly activators; Huh7 NPC1 promoter luciferase reporter, 24 h; AID 485313, 2010; further: % of control where 0% means no effect; nearly all actives have a fitted effect of over 60% in size
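Cells: Huh7 expressing luciferase under the NPC1 promoter, 1500/well. Seeded 2 h, compound added, incubated 24 h at 37 °C. Luciferase reagent, 10 min ambient, then luminescence.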
SMN2 splice up: qHTS Assay for Enhancers of SMN2 Splice Variant Expression; HEK293 SMN2-luciferase splicing reporter, luminescence, 30-36 h; Potency, µM (doses to about 46.1 µM), without a hit: top-dose activity change, positive = activation, actives largely listed as activators; 210,000 compounds, 2.8% hits; AID 1458, 2008; further: % of control where 0% means no effect; nearly all actives have a fitted effect of over 55% in size
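HEK293 cells carry an SMN2 […]–luciferase reporter in which exon 7 inclusion puts luciferase in frame. Cells were plated 10-12 h before compound addition, then incubated 30-36 h at 37C. ONE-Glo luminescence was read; sodium butyrate at 4.5 mM final served as control.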
ELG1 genotox: qHTS screen for small molecules that induce genotoxicity in human embryonic kidney (HEK293T) cells expressing luciferase-tagged ELG1. Potency, µM (highest dose often 46 µM), for the others: top-dose activity change, positive = activation, hits mostly activators. 330,000 compounds, 1.3% hits. HEK293T ELG1-luciferase reporter, luminescence, 16 h. AID 504466, 2011; further: % of control where 0% means no effect; nearly all actives have a fitted effect of over 60% in size
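Luminescence read-out: rising ELG1-luciferase signal, reflecting elevated ELG1 protein under genetic stress, flags genotoxic compounds. Cells were treated for 16 hr at 37 °C before ONE-Glo detection.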
* = called active by the depositor; ? = inconclusive; . = no result shown; [ ] = another dose, or the depositor's remark. A selection: hits, their analogues and other compounds. The true share with any hit is near 7.4%. The call rests on the fitted dose curve; in most records, active means well fitted curve in the direction sought with a large enough effect; inconclusive means small, poorly fitted or top-dose-only effect, or another doubt; inactive means no such curve, though single readings can be large; an effect the other way counts as inactive or inconclusive. Potency means the concentration at half of the fitted maximal effect.

SMILES	Rab9 prom act	FLuc modulator	KinaseGlo FLuc	NPC1 promoter act	SMN2 splice up	ELG1 genotox
CCc1nnc(NC(=O)c2ccc(COc3ccccc3)o2)s1	3.3%	-13.5%	0.9%	2.2%	-2.3%	16.0%
COc1ccc(-c2cc(C(=O)Nc3ccccc3O)c3ccccc3n2)cc1OC	-1.8%	?	-3.8%	-5.9%	-40.9%	-11.0%
O=C(/C=C/c1cccs1)Nc1ccncc1	26.5%	13.5µM*	-4.6%	16.0%	15.5%	17.8%
O=C(c1ccc2c(c1)OCO2)N1CCCCC1	.	.	1.5%	.	.	.
Cc1nc2ccccc2c(=O)n1/N=C/c1cn(-c2ccccc2)nc1-c1cccs1	26.2%	2.69µM*	10.3%	18.6%	-16.8%	-0.5%
CCCCCCCCCCCCCCC[C@@H](O)[C@H](CO)NC(=O)CCCCCCC	.	.	0.3%	.	4.9%	.
C=C1CCC2C(CC2(C)C)C(=C)CC/C1=N/O (stereo unspecified)	.	.	2.2%	.	8.4%	.
Cc1nc(Nc2ccccc2Cl)sc1C(=O)Nc1ccccc1	-1.0%	19µM*	-0.2%	15.7%	20.5%	7.9%
Nc1nc(Nc2ccc(Cl)cc2)nc2ccccc12	0.501µM*	0.426µM*	14.1µM*	0.631µM*	.	?
CC(C)(C)c1nnc(NC(=S)Nc2ccccc2)s1	3.16µM*	9.53µM*	4.4%	3.55µM*	12.6µM*	?
CC12CC[C@@H]3c4ccc(OS(=O)(=O)O)cc4CC[C@H]3C1CCC2=O (stereo partly specified)	.	.	-1.7%[17.1 µM]	.	-5.6%[20.6 µM]	.
CC1=C(C(=O)Nc2ccc(C)cc2C)C(C(C)C)n2nc(SCc3ccccc3Cl)nc2N1 (stereo unspecified)	.	0.2%	.	.	-9.0%	.
Cc1ccc(Nc2sc(C(=O)c3ccccc3)c(N)c2S(=O)(=O)c2ccccc2)c(C)c1	.	-0.2%	.	.	-3.6%	.
COc1ccc2oc(=O)c(C(=O)Nc3ccc(C(=O)O)cc3)cc2c1	.	6.75µM*	.	.	-1.5%	.
Cc1ccc(-c2nc3cc(NC(=O)c4cc5ccccc5o4)ccc3o2)cc1	.	-10.3%	.	.	9.4%	.
CN(c1ccc(C(=O)NCCSC(C)(C)C)cc1)S(C)(=O)=O	?	19µM*	4.4%	?	11.2µM*	10.3µM*
Cc1cn([C@H]2C[C@@H](N=[N+]=[N-])[C@@H](CO)O2)c(=O)[nH]c1=O	.	.	-2.1%	.	-10.7%	.
CCn1ncc(/C=N/NC(=O)c2ccc3c(c2)OCO3)c1C	6.8%	16.9µM*	-10.7%	-10.2%	17.0%	6.7%
CCn1cc(C(=O)O)c(=O)c2cc(F)c(N3CCN(C(=O)Nc4ccccc4)CC3)cc21	2.1%	-0.3%	-1.0%	-3.4%	17.8µM*	-35.8%
COc1ccc(/C=N/NC(=O)c2ccc[nH]2)cc1	1.58µM*	5.36µM*	.	2.51µM*	.	8.2µM*
Cc1ccc(NC(=O)C(=O)c2cn(CC(=O)N3CCCCC3)c3ccccc23)cc1	-2.3%	9.53µM*	0.4%	1.2%	4.4%	-1.4%
CCOc1ccc(C2CC(=O)NC(NC(=O)c3cccc(Cl)c3)=N2)cc1 (stereo unspecified)	.	2.0%	.	.	.	.
Cc1cc(S(=O)(=O)Nc2cc3c(cc2NCc2ccccc2)n(C)c(=O)n3C)ccc1F	.	23.9µM*	.	.	10µM*	.
Cc1ccc(CNC(=O)c2c(O)nc3ccccn3c2=O)cc1	.	-3.0%	.	.	-5.8%	.
Cc1ccc(OCC(=O)N/N=C\c2cn(Cc3ccccc3)c3ccccc23)cc1C	6.8%	0.2%	-0.2%	-0.7%	-27.5%	-3.5%
SMILES	Rab9 prom act	FLuc modulator	KinaseGlo FLuc	NPC1 promoter act	SMN2 splice up	ELG1 genotox
Cc1nc2ccccc2c(=O)n1/N=C/c1cccs1	?	-16.9%	-0.8%	11.5%	7.9%	0.6%
COCCn1c(C)cc(C(=O)COC(=O)c2ccccc2Br)c1C	-11.2%	0.0953µM*	.	-6.7%	.	0.206µM*
COc1cccc(Cn2c(Oc3cc(C)cc(C)c3)nc3c2c(=O)n(C)c(=O)n3C)c1	.	-2.0%	.	.	-6.5%	.
COc1ccc(CCCc2nnc(SCC(=O)Nc3ccc(C)cc3C)o2)cc1	.	-16.9%	.	.	-12.6%	.
COc1ccc(-c2cn3nc(C)c(C)nc3n2)cc1OC	2.82µM*	?	.	?	.	5.3%
Cc1ccc(CC(=O)c2ccc(Cl)cc2)cc1	?	4.78µM*	.	?	.	?
Cc1c(C(=O)NCC2CCCO2)oc2ccc(Br)cc12 (stereo unspecified)	?	?	.	30.0%	.	23.1µM*
COc1ccccc1NC(=O)c1cc2ccccc2o1	?	6.75µM*	-2.1%	?	22.4µM*	?
Cc1ccccc1OCc1nc2c3cnn(C)c3ncn2n1	2.82µM*	?	-8.4%	3.98µM*	?	5.8µM*
O=C(CCN1C(=O)c2ccccc2C1=O)Nc1ccc(-c2cn3ccsc3n2)cc1	2.24µM*	2.69µM*	0.7%	?	?	?
CC(C)(C)C(=O)Nc1ccc(-c2cn3ccsc3n2)cc1	0.126µM*	0.536µM*	?	0.282µM*	?	?
CCOC(=O)Cc1c(C)nc2c(-c3ccccc3)c(C)nn2c1C	0.4%	21.3µM*	-0.9%	-2.0%	-10.6%	-0.2%
Cc1ccn2c(Nc3ccc4c(c3)OCO4)c(-c3ccc(Cl)cc3)nc2c1	.	-2.3%	.	.	-5.2%	.
CC(=O)Nc1ccc(C(=O)COC(=O)Cc2ccsc2)c(F)c1	.	.	.	.	.	0.7%
O=C(Nc1ccc(-c2ccc3nncn3n2)cc1)C1CCCC1	14.0%	19µM*	-8.5%	7.1%	?	-3.2%
COc1ccc(-c2cc3nc(C)c(CCC(=O)N4CCN(c5ccc(F)cc5)CC4)c(C)n3n2)c(OC)c1	.	6.4%	.	.	-8.2%	.
Oc1ccc(-c2csc(Nc3ccccn3)n2)cc1	3.16µM*	6.75µM*	.	2µM*	.	7.3µM*
COc1ccc(OC)c(C(=O)/C=C/c2cccnc2)c1	-7.6%	1.6%	.	-7.2%	.	0.0%
O=C(c1ccncc1)N1CCC[C@@]2(CCN(c3ccncc3)C2)C1	.	.	-1.4%	.	-2.5%	.
Oc1ccccc1-c1cc(-c2ccc3c(c2)OCCO3)n[nH]1	0.708µM*	0.338µM*	-7.2%	0.501µM*	3.16µM*	0.366µM*
O=C(NCCc1ccc(F)cc1)NC12CC3CC(CC(C3)C1)C2	3.55µM*	10.7µM*	.	2.51µM*	.	?
COc1ccc(-c2csc(N3C(=O)CNC3=S)n2)cc1	0.501µM*	0.849µM*	2.4%	0.562µM*	1.26µM*	3.26µM*
COc1ccc(/C=C/c2noc(-c3ccccc3O)n2)cc1	26.5%	3.79µM*	?	?	26.8%	?
COC(=O)[C@@]1(Cc2ccc(OC)cc2)[C@H]2c3cc(C(=O)N(C)C)n(Cc4ccc(Cl)c(C(F)(F)F)c4)c3C[C@H]2CN1C(=O)c1ccccc1	.	.	0.8%	.	-35.2%	.
O=C(c1ccco1)N1CCC2(CCCN(c3ccncc3)C2)CC1	.	.	-1.5%	.	-29.1%	.
